# From PubChem BioAssay
# Several values for one entry are separate records, joined by “and”; a condition that tells them apart may be missing. Equal values may be shown once. For some assays here: Potency and affinity values are given separately. Activity calls are given as the source filed them.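 Rule for the calls, unless noted: active = thallium flux through the channel raised or lowered by more than 3 SD from vehicle-only wells, actives on both sides; inactive = the rest.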
# What was measured:
# [1] = polyglutamine-triggered caspase-3 activation inhibitors, cell-based (AID 1583); conditions: polyglutamine-induced caspase-3 activation, cell assay; stronger effect = higher value;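 tested at 10 µM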
# [2] = suppressors of polyQ aggregation in yeast, 75Q-TubU reporter (AID 1593); conditions: Yeast 75Q polyglutamine aggregation reporter
# [3] = rescue of polyQ-huntingtin neuronal dysfunction in worms, whole organism, C. elegans mechanosensory neurons, N-terminal huntingtin (AID 1599); conditions: touch response, stronger effect = higher value
# [4] = inhibitors of mitochondrial cytochrome c release, biochemical, purified mitochondria (AID 1603); conditions: stronger effect = lower value;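 note: mouse liver mitochondria challenged with calcium chloride; signal normalized to the plate average as 100%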
# [5] = inhibitors of polyQ protein aggregation (AID 1604); conditions: polyglutamine-induced protein aggregation inhibition assay; stronger effect = higher value; tested at 2.5 µM
# [6] = enhancers of glutamate uptake in motor neurons, MN-1 cell line (AID 1612); conditions: MN-1 motor neuron cells, stronger effect = higher value;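 note: tested at 1 µM final; 0% = mean of DMSO vehicle wells on each plate; positive means more glutamate uptake than control and negative means less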
# [7] = suppressors of polyglutamine aggregation in yeast, 75Q-TubH (AID 1616); conditions: S. cerevisiae 75Q-TubH polyglutamine aggregation suppression; stronger effect = higher value
# [8] = Cy5 fluorescence interference with SSB-bound oligo, artefact control for HCV NS3 helicase inhibitor project, biochemical, NIH Clinical Collection, E. coli SSB (AID 743268; call rule not given here)
# [9] = tested on: Hepatitis C virus NS3 helicase; assay: HCV NS3 helicase inhibitors, primary screen, biochemical, fluorescence polarization, NIH Clinical Collection (AID 743270; call rule not given here); conditions: NS3 helicase binding to Cy5-dT15 DNA, stronger effect = higher value, concentration not given here
# [10] = target: Single-stranded DNA-binding protein (Escherichia coli (strain K12)) (UniProt P0AGE0); assay: E. coli SSB displacement from DNA, counter-screen for HCV NS3 helicase inhibitor project, biochemical, fluorescence polarization, NIH Clinical Collection (AID 743271; in the data active = inhibition above about 28%); conditions: stronger effect = higher value, concentration not given here
# [11] = fluorescence interference in NS3h assay format, artefact control for HCV NS3 helicase inhibitor project, biochemical, NIH Clinical Collection (AID 743272; call rule not given here;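 note: HCV NS3 helicase with a Cy5 labelled single stranded DNA probe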); conditions: fluorescence interference counterscreen, stronger effect = lower value
# [12] = viability rescue of complex I mutant cybrids, primary screen, cell-based, galactose medium, ATP luminescence (AID 1645843;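 active = z-score of at least 1.8 in each of two replicates, scored against plate mean and spread of sample wells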;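 note: positive z means more ATP and so rescue of galactose-driven cybrid death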); conditions: complex I mutant cybrid cells, 72 h, stronger effect = higher value
# [13] = LFS_MB_P medulloblastoma growth inhibition, cell-based, chromothripsis tumors, cisplatin or BGB combos (AID 1671449; in the data active = inhibition above about 80%;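 note: cells exposed for 96 hours; 0% = vehicle DMSO and 100% = killing by high DMSO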); conditions: LFS_MB_P medulloblastoma cells
# F380Y/beta4 = assay: modulators of BK channel variants, profiling panel, selectivity assay, cell-based, U2OS BacMam, thallium flux, beta subunits (AID 1259406); conditions: at 30 µM;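 note: initial slope of Thallos dye fluorescence rise after thallium is added; log ratio against the mean of 0.3% DMSO vehicle wells on the same plate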
# [14] = target: Calcium-activated potassium channel subunit alpha-1 (Homo sapiens) + Leucine-rich repeat-containing protein 26 (Homo sapiens) (UniProt Q12791+Q2I0M4); assay: as above; conditions: F380Y/Slo1WT/gamma1, at 30 µM
# R275C = assay: as above; conditions: at 30 µM
# R275C/beta1 = assay: as above; conditions: at 30 µM
# R275C/beta2Delta = assay: as above; conditions: at 30 µM
# R275C/beta4 = assay: as above; conditions: at 30 µM
# R275C/Slo1WT/beta2 = assay: as above; conditions: at 30 µM
# [15] = at 0.5 µM, stronger effect = higher value
# [16] = measured here: combination with BGB IC20, at 0.005 µM
# [17] = measured here: combination with BGB IC40, at 0.005 µM
# [18] = measured here: combination with BGB IC40, at 0.05 µM
# [19] = measured here: combination with cisplatin, at 0.5 µM, stronger effect = higher value
# [20] = measured here: combination with cisplatin, at 5 µM, stronger effect = higher value
# Calcium-activated potassium channel subunit alpha-1 (Homo sapiens) + Leucine-rich repeat-containing protein 26 (Homo sapiens), sequence (Q2I0M4 whole entry, looked up, one chain of several): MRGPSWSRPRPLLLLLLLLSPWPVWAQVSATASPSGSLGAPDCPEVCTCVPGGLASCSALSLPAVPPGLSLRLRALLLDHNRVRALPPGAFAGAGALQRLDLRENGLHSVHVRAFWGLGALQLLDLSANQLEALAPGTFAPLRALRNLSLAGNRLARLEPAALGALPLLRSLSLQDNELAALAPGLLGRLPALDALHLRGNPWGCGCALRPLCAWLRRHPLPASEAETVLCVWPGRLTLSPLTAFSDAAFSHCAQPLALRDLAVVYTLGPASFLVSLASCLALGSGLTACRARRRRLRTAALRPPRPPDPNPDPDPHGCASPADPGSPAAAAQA
structure (smiles),measurement,setting,value
O=C1c2c(O)ccc(O)c2C(=O)c2c(NCCNCCO)ccc(NCCNCCO)c21,inhibition,[1],63.3%
same,score,[2],-2.9
same,rescue above control,[3],0
same,cytochrome c release ratio,[4],3.49
same,inhibition of aggregation,[5],52.2%
same,glutamate uptake change,[6],-30.1%
same,aggregation suppression score,[7],-1.69
same,fluorescence ratio,[8],0.74 (active)
same,inhibition,[9],128% (active)
same,inhibition,[10],121% (active)
same,fluorescence ratio,[11],0.92 (inactive)
same,z-score,[12],-1.29 (inactive) and -1.52 (inactive) and -2.29 (inactive)
same,inhibition,[13]; [15],-22.5% (inactive)
same,inhibition,[13]; [16],-15.5%
same,inhibition,[13]; [17],-3.49%
same,inhibition,[13]; [18],-28%
same,inhibition,[13]; [19],-39.3%
same,inhibition,[13]; [20],106%
same,log fold change Tl+ flux,F380Y/beta4,-0.0582 (inactive)
same,log fold change Tl+ flux,[14],-0.0507 (inactive)
same,log fold change Tl+ flux,R275C,-0.0256 (inactive)
same,log fold change Tl+ flux,R275C/beta1,-0.052 (inactive)
same,log fold change Tl+ flux,R275C/beta2Delta,-0.0164 (inactive)
same,log fold change Tl+ flux,R275C/beta4,-0.0611 (inactive)
same,log fold change Tl+ flux,R275C/Slo1WT/beta2,-0.0613 (inactive)
O=C(C1CCCCC1)N1CC(=O)N2CCc3ccccc3C2C1 (stereo not given),inhibition,[1],2.42%
same,score,[2],0.82
same,rescue above control,[3],-8.41
same,cytochrome c release ratio,[4],0.99
same,inhibition of aggregation,[5],65.4%
same,glutamate uptake change,[6],7.89%
same,aggregation suppression score,[7],0.607
same,fluorescence ratio,[8],0.91 (inactive)
same,inhibition,[9],-5.91% (inactive)
same,inhibition,[10],-2% (inactive)
same,fluorescence ratio,[11],0.91 (inactive)
same,z-score,[12],1.16 (inactive) and -1.2 (inactive) and 1.07 (inactive)
same,log fold change Tl+ flux,F380Y/beta4,0.0341 (inactive)
same,log fold change Tl+ flux,[14],-0.00263 (inactive)
same,log fold change Tl+ flux,R275C,-0.0164 (inactive)
same,log fold change Tl+ flux,R275C/beta1,0.0419 (inactive)
same,log fold change Tl+ flux,R275C/beta2Delta,-0.0208 (inactive)
same,log fold change Tl+ flux,R275C/beta4,0.0526 (inactive)
same,log fold change Tl+ flux,R275C/Slo1WT/beta2,0.0259 (inactive)
CC(=O)OCC(CCn1cnc2cnc(N)nc21)COC(C)=O,fluorescence ratio,[8],1.06 (inactive)
same,inhibition,[9],-1.98% (inactive)
same,inhibition,[10],-4.72% (inactive)
same,fluorescence ratio,[11],0.99 (inactive)
same,z-score,[12],0.72 (inactive) and 0.425 (inactive) and 0.32 (inactive)
same,inhibition,[13]; [15],-15.4% (inactive)
same,inhibition,[13]; [16],-4.33%
same,inhibition,[13]; [17],-16.3%
same,inhibition,[13]; [18],-21.9%
same,inhibition,[13]; [19],-33%
same,inhibition,[13]; [20],-20.4%
same,log fold change Tl+ flux,F380Y/beta4,0.0232 (inactive)
same,log fold change Tl+ flux,[14],0.0418 (inactive)
same,log fold change Tl+ flux,R275C,-0.0357 (inactive)
same,log fold change Tl+ flux,R275C/beta1,0.0343 (inactive)
same,log fold change Tl+ flux,R275C/beta2Delta,-0.0321 (inactive)
same,log fold change Tl+ flux,R275C/beta4,0.0276 (inactive)
same,log fold change Tl+ flux,R275C/Slo1WT/beta2,0.0386 (inactive)
Oc1c(Cl)cc(Cl)c2cccnc12,inhibition,[1],31.4%
same,score,[2],-0.52
same,cytochrome c release ratio,[4],0.8
same,inhibition of aggregation,[5],-25.9%
same,glutamate uptake change,[6],-23%
same,aggregation suppression score,[7],-0.164
same,fluorescence ratio,[8],1.02 (inactive)
same,inhibition,[9],2.27% (inactive)
same,inhibition,[10],-0.48% (inactive)
same,fluorescence ratio,[11],0.95 (inactive)
same,z-score,[12],-1.51 (inactive)
same,log fold change Tl+ flux,F380Y/beta4,0.326 (active)
same,log fold change Tl+ flux,[14],0.231 (active)
same,log fold change Tl+ flux,R275C,0.0996 (active)
same,log fold change Tl+ flux,R275C/beta1,0.249 (active)
same,log fold change Tl+ flux,R275C/beta2Delta,0.0748 (inactive)
same,log fold change Tl+ flux,R275C/beta4,0.422 (active)
same,log fold change Tl+ flux,R275C/Slo1WT/beta2,0.19 (active)
